Measurements reported in PubChem BioAssay (NCI).
Compounds without any hit were thinned out: in the full panel of roughly 83,000, 20% have a hit.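 Growth was measured after 48 h exposure to one concentration of compound in 96-well plates. Values under 10 count as active.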 Activity calls are given as the source filed them.

Columns and labels:
Assay in all cases: NCI-60 one-dose screen, 48 h (100 = growth as untreated, 0 = no growth, -100 = all killed)
Conditions in all cases: 10 µM unless noted
DU-145 prostate = test system: DU-145 prostate
K-562 leukemia = test system: K-562 leukemia
MALME-3M melanoma = test system: MALME-3M melanoma
MDA-MB-231 breast = test system: MDA-MB-231 breast
RXF 393 renal = test system: RXF 393 renal
SF-268 CNS = test system: SF-268 CNS
SF-295 CNS = test system: SF-295 CNS
UACC-257 melanoma = test system: UACC-257 melanoma
M14 melanoma = test system: M14 melanoma
SF-539 CNS = test system: SF-539 CNS

Measured: growth

O=C(Nc1cccc2[nH]c(C(F)(F)F)nc12)c1ccc(Br)cc1F
inactive: DU-145 prostate 46.8% | K-562 leukemia 13% | MALME-3M melanoma 17.9% | MDA-MB-231 breast 30.7% | RXF 393 renal 51.8% | SF-268 CNS 29.1% | SF-295 CNS 35.3% | UACC-257 melanoma 40.1% | M14 melanoma 48.7%

O=C(O)c1ccccc1Nc1cccc(S(F)(F)(F)(F)F)c1
inactive: DU-145 prostate 107% | K-562 leukemia 107% | MALME-3M melanoma 101% | MDA-MB-231 breast 110% | RXF 393 renal 116% | SF-268 CNS 94.2% | SF-295 CNS 99.4% | UACC-257 melanoma 102% | M14 melanoma 102%

CCOC(=O)/C=C/c1ccc(C(=O)OCC)[nH]1
inactive: DU-145 prostate 73.4% | K-562 leukemia 19.4% | MALME-3M melanoma 73.1% | MDA-MB-231 breast 58.8% | RXF 393 renal 87.3% | SF-268 CNS 69.2% | SF-295 CNS 63% | UACC-257 melanoma 68.1% | M14 melanoma 47.6%

COc1ccc(/C=c2/c(=O)[nH]c3nc4sc(C)c(C)c4c(=O)n23)cc1
inactive: DU-145 prostate 92.6% | K-562 leukemia 81.6% | MALME-3M melanoma 92.6% | MDA-MB-231 breast 97.3% | RXF 393 renal 93.7% | SF-268 CNS 88.5% | SF-539 CNS 92.8% | M14 melanoma 96.2%

O=C(CCCN1CCOCC1)Nc1ccc(Cn2nnc3c2C(=O)c2nnn(Cc4ccc(NC(=O)CCCN5CCOCC5)cc4)c2C3=O)cc1
inactive: DU-145 prostate 82.3% | K-562 leukemia 20.9% | RXF 393 renal 84.5% | SF-268 CNS 23.4% | SF-295 CNS 79.3% | M14 melanoma 60.6%
active: MALME-3M melanoma -74.3% | MDA-MB-231 breast 5.78% | UACC-257 melanoma -88%

O=C1Nc2ccccc2/C1=C/C(=N/c1nnc(-c2ccccc2)s1)c1ccccc1
inactive: DU-145 prostate 34.4% | K-562 leukemia 20.4% | MALME-3M melanoma 37.8% | MDA-MB-231 breast 54.5% | RXF 393 renal 27.1% | SF-268 CNS 60.4% | SF-539 CNS 52.7% | M14 melanoma 75.7%

CCN(CC)CCCCNc1ccc(NCCCCN(CC)CC)c2c1C(=O)c1ccccc1C2=O
active: K-562 leukemia 1.87% | M14 melanoma -36.6%
inactive: DU-145 prostate 94.1% | MALME-3M melanoma 132% | MDA-MB-231 breast 80.5% | RXF 393 renal 74.9% | SF-268 CNS 101% | SF-295 CNS 110% | UACC-257 melanoma 97.9%

CCCCCN(CCCCC)CCC[C@@H](C)[C@H]1CC[C@H]2[C@@H]3[C@H](OCCCN)C[C@@H]4C[C@H](OCCCN)CC[C@]4(C)[C@H]3C[C@H](OCCCN)[C@]12C
active: K-562 leukemia -19.4% | SF-539 CNS -21.9%
inactive: DU-145 prostate 76.5% | MALME-3M melanoma 62.2% | MDA-MB-231 breast 37% | RXF 393 renal 87.1% | SF-268 CNS 87.5% | M14 melanoma 42.8%

O=c1c2cccc3c(Nc4ccccn4)ccc(c32)c2nc3ccccc3n12
inactive: DU-145 prostate 91.8% | K-562 leukemia 46.5% | MALME-3M melanoma 86.3% | MDA-MB-231 breast 70.6% | RXF 393 renal 108% | SF-268 CNS 87.2% | SF-539 CNS 85.7% | M14 melanoma 91%

CC(C)Oc1nc2c(c(=O)n(C)c(=O)n2C)n1C
inactive: DU-145 prostate 105% | K-562 leukemia 95% | MALME-3M melanoma 107% | MDA-MB-231 breast 103% | RXF 393 renal 116% | SF-268 CNS 100% | SF-295 CNS 101% | UACC-257 melanoma 88% | M14 melanoma 107%

O=C1c2ccccc2-c2nccc3cc(Cl)nc1c23
active: K-562 leukemia -6.02% | MALME-3M melanoma -65.6% | RXF 393 renal -43.1% | M14 melanoma -63.4%
inactive: DU-145 prostate 37.3% | MDA-MB-231 breast 78.7% | SF-268 CNS 24.6% | SF-295 CNS 53.2% | UACC-257 melanoma 58.6%

CCCCCCCCOC(=O)CC[C@@H](C)[C@H]1CC[C@H]2[C@@H]3[C@H](OC(=O)CCN)C[C@@H]4C[C@H](OC(=O)CCN)CC[C@]4(C)[C@H]3C[C@H](OC(=O)CCN)[C@]12C
active: K-562 leukemia -74.5%
inactive: DU-145 prostate 74.4% | MALME-3M melanoma 67.8% | MDA-MB-231 breast 69.3% | RXF 393 renal 109% | SF-268 CNS 69.7% | SF-539 CNS 56.3% | M14 melanoma 84.4%

COc1ccc(/C=C2\N=C3SC=C(N)N3C2=O)cc1
active: K-562 leukemia 5.29% | MALME-3M melanoma -15.3% | RXF 393 renal -21.2%
inactive: DU-145 prostate 26.5% | MDA-MB-231 breast 42.5% | SF-268 CNS 37.3% | SF-539 CNS 26.7% | M14 melanoma 24.8%

CCN(CC)CCCC(C)N/C(=C1\C(=O)NC(=O)\C1=C(/NC(C)CCCN(CC)CC)c1cccc(OC)c1)c1cccc(OC)c1 (stereo unspecified)
active: DU-145 prostate 4.62% | K-562 leukemia -24.6% | MALME-3M melanoma -84.2% | MDA-MB-231 breast -50.9% | RXF 393 renal -20.8% | SF-268 CNS -24% | SF-539 CNS -80.6% | M14 melanoma -75.1%

Cc1sc2nc3[nH]/c(=C\c4ccc(Cl)cc4)c(=O)n3c(=O)c2c1C
inactive: DU-145 prostate 109% | K-562 leukemia 101% | MALME-3M melanoma 102% | MDA-MB-231 breast 111% | RXF 393 renal 99.5% | SF-268 CNS 102% | SF-539 CNS 103% | M14 melanoma 103%

O=C1c2c[n+](Cc3ccccc3)ccc2-c2nc3ccccc3c3ccnc1c23
active: DU-145 prostate -89.5% | K-562 leukemia -6.85% | MALME-3M melanoma -95.7% | MDA-MB-231 breast -14% | RXF 393 renal -57.1% | SF-268 CNS -1.74% | SF-295 CNS -17.4% | UACC-257 melanoma -67.9% | M14 melanoma -68.4%

COc1ncc(-c2ccc3ncnc(Nc4cccc(Cl)c4)c3c2)cc1NS(C)(=O)=O
active: MALME-3M melanoma -2.69% | RXF 393 renal 7.92%
inactive: DU-145 prostate 27.4% | K-562 leukemia 56.3% | MDA-MB-231 breast 43.8% | SF-268 CNS 44.8% | SF-295 CNS 32.1% | M14 melanoma 46.9%

COc1ccc(/C(=C/c2ccc3ccccc3c2)c2nn[nH]n2)cc1OC
active: RXF 393 renal -13.3% | SF-295 CNS 4.59%
inactive: DU-145 prostate 20.9% | K-562 leukemia 17.8% | MALME-3M melanoma 49.1% | MDA-MB-231 breast 44.8% | SF-268 CNS 53.3% | UACC-257 melanoma 66.3% | M14 melanoma 10.9%

O=C1Nc2ccccc2/C1=C/C(=N/c1nnc(-c2ccc(Cl)cc2)s1)c1ccccc1
inactive: DU-145 prostate 30.5% | MDA-MB-231 breast 35.5% | SF-268 CNS 55.9% | SF-539 CNS 27.9% | M14 melanoma 52.2%
active: K-562 leukemia 8.67% | MALME-3M melanoma -26.5% | RXF 393 renal -63.3%

NC(N)=Nc1ccc(S(=O)(=O)O)cc1
inactive: DU-145 prostate 131% | K-562 leukemia 92.2% | MALME-3M melanoma 103% | MDA-MB-231 breast 93.6% | RXF 393 renal 136% | SF-268 CNS 110% | SF-295 CNS 117% | UACC-257 melanoma 99.1% | M14 melanoma 110%

COc1ccc2nc3cc(Cl)ccc3c(N3CCN(c4nccc(NCc5ccccc5)n4)CC3)c2c1
inactive: DU-145 prostate 78.7% | K-562 leukemia 33% | MALME-3M melanoma 113% | MDA-MB-231 breast 67.5% | RXF 393 renal 42.2% | SF-268 CNS 72.3% | SF-295 CNS 81.6% | UACC-257 melanoma 88% | M14 melanoma 96.3%

O=S(=O)(NCCCNc1cc(-c2cn(-c3ccccc3)nc2-c2ccccc2)ccn1)c1ccc(C(F)(F)F)cc1
inactive: DU-145 prostate 75.9% | K-562 leukemia 15.8% | MALME-3M melanoma 70% | MDA-MB-231 breast 52.5% | RXF 393 renal 48% | SF-268 CNS 58.2% | SF-295 CNS 38.8% | M14 melanoma 53.1%

COc1cnc2c(c1)C(=O)c1c-2n(CCCN2CCN(C)CC2)c(=O)c2cc([N+](=O)[O-])ccc12
active: DU-145 prostate -42.5% | K-562 leukemia -50.8% | MALME-3M melanoma -72.9% | MDA-MB-231 breast -72.3% | SF-268 CNS -60.7% | SF-295 CNS -80.8% | UACC-257 melanoma -37.6% | M14 melanoma -85.2%
inactive: RXF 393 renal 84.2%

COC(=O)[C@@H]1CC[C@]2(C)[C@H](CC[C@@H]3O[C@@]32C)[C@@]1(C)CC(=O)c1ccoc1
inactive: DU-145 prostate 112% | K-562 leukemia 100% | MALME-3M melanoma 97.7% | MDA-MB-231 breast 88.3% | RXF 393 renal 111% | SF-268 CNS 103% | SF-295 CNS 104% | UACC-257 melanoma 88.4% | M14 melanoma 108%

COc1ccc(C(=O)/C=C/c2c(Cl)c3c(c(OC)c2Cl)OCC(=O)N3)cc1
inactive: DU-145 prostate 18.7% | MALME-3M melanoma 66.8% | MDA-MB-231 breast 34.9% | RXF 393 renal 36.3% | SF-268 CNS 29.9% | SF-295 CNS 32.1% | UACC-257 melanoma 50% | M14 melanoma 17.7%
active: K-562 leukemia 3.42%

C=C1CC[C@@H]2[C@](C)(COC(C)=O)[C@H](OC(C)=O)CC[C@@]2(C)[C@@H]1CC(Nc1ccc(S(=O)(=O)Nc2ccc(Cl)nn2)cc1)C1=CCOC1=O (stereo partly specified)
active: K-562 leukemia 6.81% | RXF 393 renal -13.4%
inactive: DU-145 prostate 40.2% | MALME-3M melanoma 55.3% | MDA-MB-231 breast 23.8% | SF-268 CNS 43.3% | SF-295 CNS 92.8% | UACC-257 melanoma 44% | M14 melanoma 10.7%

CCCCCCCCCCCCCCCCNCCC[C@@H](C)[C@H]1CC[C@H]2[C@@H]3[C@H](OCCCN)C[C@@H]4C[C@H](OCCCN)CC[C@]4(C)[C@H]3C[C@H](OCCCN)[C@]12C
active: DU-145 prostate -82.2% | K-562 leukemia -34.7% | MALME-3M melanoma -60.7% | MDA-MB-231 breast -98.2% | RXF 393 renal -41.2% | SF-268 CNS -38.2% | SF-539 CNS -68% | M14 melanoma -28.7%

Cc1cc(OCc2ccc(C(F)(F)F)cc2)c2c(c1)C(=O)C=C(NCCN1CCCC1)C2=O
active: K-562 leukemia -8.28% | MALME-3M melanoma -45.4% | UACC-257 melanoma -92.4% | M14 melanoma -84.9%
inactive: DU-145 prostate 76.2% | MDA-MB-231 breast 74.7% | RXF 393 renal 53.6% | SF-268 CNS 69% | SF-295 CNS 64.1%

O=C1Nc2ccc(Br)cc2C12CC(c1ccccc1)=NN2 (stereo unspecified)
inactive: DU-145 prostate 69.9% | K-562 leukemia 23.8% | MALME-3M melanoma 37.9% | MDA-MB-231 breast 50.6% | RXF 393 renal 61.4% | SF-268 CNS 58.7% | SF-539 CNS 32.9% | M14 melanoma 28.2%

COc1ccc(/C=C2\N=C3Sc4cc(Cl)ccc4C(=O)N3C2=O)cc1
inactive: DU-145 prostate 110% | K-562 leukemia 94.1% | MALME-3M melanoma 101% | MDA-MB-231 breast 100% | RXF 393 renal 106% | SF-268 CNS 106% | SF-539 CNS 98.7% | M14 melanoma 99.6%
